# High-throughput results deposited in PubChem BioAssay by several laboratories.
# Mdm2-MdmX inh = disrupts the human Mdm2-MdmX interaction. O15151+Q00987. SaOS-2 split-luciferase Mdm2/MdmX complementation, luminescence. inhibition, % at 8 µM. 330,000 compounds, 3% hits;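 active = inhibition of at least 50% at 8 µM in the primary screen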
# Beta cell apopt = beta cell apoptosis inhibition; AID 435005; INS-1E cytokine-induced death, ATP luminescence, 48 h; percent of positive-control rescue, neutral wells zero; 300,000 compounds, 0.8% hits; protection from apoptosis, % (test concentration not listed);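 active = Every replicate reaches about 75%, or at least half do and their mean reaches it too, limit read from the data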;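 note: 0% = cytokine-treated negative control wells and 100% = positive control rescue; higher means more ATP so stronger rescue from cytokine killing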
# Gli-Sufu antag = Gli-Sufu pathway antagonism | Sufu-KO-LIGHT fibroblasts, Gli luciferase reporter luminescence | inhibition, % at 5 µM | 340,000 compounds, 0.74% hits;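 active = inhibition above about 55%, limit read from the data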;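 note: 0% = DMSO-treated cells and 100% = wells with medium but no cells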
# Jurkat NFkB inh = lowers PMA/ionomycin-induced NF-kB signal in Jurkat cells. 330,000 compounds, 0.53% hits. PMA/ionomycin-induced NF-kB luciferase reporter, luminescence. inhibition, % at 4 µM; in the data active = inhibition above about 50%
# CSC inhib = blocks cancer stem cells | cancer stem cell-like cells viability, luminescence | inhibition, % at 7.5 µM | 300,000 compounds, 1.1% hits | AID 2717; in the data active = inhibition above about 75%; tested in HMLE shEcad cells
# 697 NFkB inh = lowers PMA/ionomycin-induced NF-kB signal in 697 B cells; 697 B-cell NF-kB luciferase reporter, 16 h; inhibition, % at 4 µM; 330,000 compounds, 0.33% hits; AID 435022; in the data active = inhibition above about 35%
# Gli-Sufu confirm = confirmation of Gli-SUFU pathway antagonists. Sufu-KO-LIGHT cells, Gli luciferase reporter, luminescence. inhibition, % at 5 µM. 2,500 compounds, 40% hits. shares compounds with Gli-Sufu antag;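 active = mean inhibition at 5 µM reaching about 45%, limit read from the data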;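 note: plate controls were DMSO-treated cells for no effect and wells lacking cells for full effect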
# Gli cytotox = counter-screen for Gli-SUFU antagonists: cytotoxicity; 2,500 compounds, 32% hits; Sufu-KO-LIGHT cells cytotoxicity, ATP luminescence; AID 651994; cytotoxicity, % at 5 µM; shares compounds with Gli-Sufu antag;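 active = mean cytotoxicity at 5 µM above about 25%, limit read from the data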;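 note: cells exposed to compound overnight for roughly 16 to 18 hours; plate controls were DMSO wells with cells for no effect and medium without cells for full effect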
# Wnt3a counter = inhibits Wnt3a reporter, counter-screen for Gli-SUFU antagonists; inhibition, % at 6.25 µM; Wnt-LIGHT cells, Wnt3a-driven luciferase reporter, luminescence; 2,500 compounds, 20% hits; shares compounds with Gli-Sufu antag;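 active = mean inhibition above about 25%, limit read from the data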
# * = called active by the depositor; · = no result shown. Most compounds without a hit are left out; they make up all but 4.5% or so of the library.
SMILES,Mdm2-MdmX inh,Beta cell apopt,Gli-Sufu antag,Jurkat NFkB inh,CSC inhib,697 NFkB inh,Gli-Sufu confirm,Gli cytotox,Wnt3a counter
COc1cccc(CNS(=O)(=O)c2ccc3c(c2)N(C)CCO3)c1,16.3,0.0,14.3,6.4,-20.9,-2.3,·,·,·
COc1ccc(S(=O)(=O)Cc2ccc(C(=O)NCC(OC)OC)o2)cc1,-22.1,-5.6,53.6,-8.3,-14.1,-9.2,20.5,10.9,0.6
Nc1cc2nc[nH]c2cc1N,11.0,·,62.6*,0.3,·,-8.7,9.3,5.0,-10.4
O=C(NC(CSC(=O)c1ccccc1)C(=O)O)OCc1ccccc1 (stereo not given),·,·,6.3,·,·,·,·,·,·
CC(=O)Nc1ccc(S(=O)(=O)N(Cc2ccccc2)C(C)C)cc1,-8.0,39.4,56.8*,1.9,-0.3,-22.1,56.5*,12.0,19.0
CCOC(=O)Cn1c2c(c(=N)c3c1CCC3)CCCC2,7.9,-4.5,22.3,8.3,-17.2,-6.8,·,·,·
NS(=O)(=O)c1ccc(CCNCc2ccccc2OCc2ccc(Cl)cc2)cc1,35.2,61.9,50.2,21.0,8.6,-19.8,14.6,8.7,-61.2
COc1ccc(-n2c(-c3ccc(Br)cc3)c[n+]3c2CCC3)cc1,-1.2,75.6*,80.4*,23.1,2.2,6.8,80.4*,37.8*,9.5
COc1ccc(C(=O)N/N=C(\c2ccccc2)c2ccccn2)cc1,·,113.0*,73.8*,·,50.2,·,51.5*,9.7,38.1*
COc1ccccc1S(=O)(=O)NCc1ccc(C(=O)NC2CCC(O)CC2)cc1 (stereo not given),1.0,·,-4.5,-6.3,·,11.2,·,·,·
CCCn1c2c(c(=N)c3c1CCC3)CCCC2,23.6,22.2,61.2*,14.9,-8.5,6.7,59.6*,19.3,1.7
CCOC(=O)N1CCN(C(=O)Cn2ccc3c(OC)cccc3c2=O)CC1,-21.5,-0.2,53.8,-6.2,10.9,11.1,21.5,0.2,10.2
O=C1c2ccccc2C(O)(c2ccccc2)N1c1ccc([N+](=O)[O-])cc1Cl (stereo not given),·,·,4.9,·,·,·,·,·,·
CC1=CC(C)C2(COC(c3ccc[n+](C)c3)OC2)C(C)C1 (stereo not given),·,·,58.1*,·,·,·,53.0*,16.6,-3.8
CN(C)/C=C1/NC(=S)NC1=O,-13.2,2.6,63.1*,-59.3,-0.5,2.2,10.0,2.8,14.2
COc1ccc(C2=CC(c3ccc(F)cc3)n3nnnc3N2)cc1 (stereo not given),3.5,-1.6,-0.9,-11.2,-5.4,-9.5,·,·,·
CCOc1cc(C(=O)OCC(=O)Nc2cccc(S(=O)(=O)NC3=NCCCCC3)c2)cc(OCC)c1OCC,11.4,3.2,16.4,3.1,-19.0,15.1,·,·,·
O[C@@H]1CN(Cc2ccc(-n3cccn3)cc2)CC[C@H]1N1CCN(c2ccccc2F)CC1,13.7,50.6,58.9*,27.7,-16.9,-33.8,46.1*,27.4*,-15.0
Cc1ccc(C(=O)NCC(=O)NNC(=O)CN(C)S(=O)(=O)c2ccc(Cl)cc2)s1,7.3,-6.6,-8.5,14.3,0.1,11.4,·,·,·
Cc1c(NC(=O)C(C)Oc2ccc(Br)cc2Cl)c(=O)n(-c2ccccc2)n1C (stereo not given),-3.8,-6.2,5.4,-2.0,-2.0,2.4,·,·,·
O=C(NN1CCCCCC1)c1ccccc1F,·,·,14.0,·,·,·,·,·,·
O=C1NC(=O)C(c2ccccc2)(c2ccc(Cl)cc2Cl)N1 (stereo not given),·,·,-5.8,·,·,·,·,·,·
CNC(=S)N1C2CCCC1CC(NC(=O)c1ccc(F)cc1)C2 (stereo not given),20.9,-1.0,5.8,1.4,-34.4,7.5,·,·,·
O=C(N/N=C/c1ccncc1)C12CC3CC(CC(C3)C1)C2,-23.2,-3.6,57.6*,-2.1,9.4,7.0,20.8,6.0,-18.4
CCOc1cc(CN2CCN(CCc3ccccc3)C(CCO)C2)ccc1OC (stereo not given),8.2,-2.6,61.3*,14.6,5.8,6.1,13.9,5.2,-19.2
SMILES,Mdm2-MdmX inh,Beta cell apopt,Gli-Sufu antag,Jurkat NFkB inh,CSC inhib,697 NFkB inh,Gli-Sufu confirm,Gli cytotox,Wnt3a counter
CCCOC(=O)C[N+](C)(C)CCOC1CC2CCC1(C)C2(C)C (stereo not given),-11.6,4.3,42.3,-7.0,-1.5,-15.3,·,·,·
CCOc1cc(CNCC(C)C)cc(Cl)c1OCc1ccccc1,5.9,2.8,20.4,5.1,·,4.8,·,·,·
O=C(Nc1cccs1)Nc1c(F)c(F)c(F)c(F)c1F,0.0,57.7,67.1*,1.5,·,18.4,71.8*,27.4*,38.6*
CSCCC(NC(=O)c1cccc(S(=O)(=O)N2CCOCC2)c1)C(=O)Nc1ccc(F)cc1 (stereo not given),9.1,-8.2,67.8*,7.0,16.1,7.2,17.0,2.8,-19.5
Cc1cc(-c2ccc([N+](=O)[O-])cc2)cc(C)n1,·,·,3.5,·,·,·,·,·,·
c1ccc(-c2csc3nnc(SCc4ccc5c(c4)OCO5)n23)cc1,-8.3,-6.9,52.1,0.4,1.4,-7.6,10.0,5.8,4.8
Cc1cc(-n2c(SCc3ccccc3F)nc3n[nH]c(C)c3c2=N)ccc1Cl,43.3,-11.7,53.5,-1.4,64.5,9.7,25.2,4.9,-37.7
COc1ccc2cc(C(=O)NCc3ccccc3)[nH]c2c1,10.4,-1.4,51.0,-37.9,0.5,2.8,30.6,10.7,-59.2
Cc1ccc(C)c(CN2C(=O)COc3ccc(C(=O)c4ccccc4C(=O)O)cc32)c1,20.8,·,52.8,-0.6,-7.2,-5.1,19.9,5.2,-7.0
CCCCNC(=O)c1cn(CC)c2ccc(S(=O)(=O)N3CCCCCC3)cc2c1=O,2.4,15.5,52.0,23.2,4.3,16.3,19.3,40.1*,-28.4
CCOc1ccc(-n2c(SCc3ccc(C#N)cc3)nnc2-c2cccnc2)cc1,6.9,1.6,94.9*,-18.4,0.6,-7.4,27.1,4.3,-24.1
CC(C)=CCC/C(C)=C/CNC(=O)C[C@H]1C[C@H](C(=O)N2CCOCC2)[C@@]2(C)c3[nH]c4cc(CCC(=O)N(C)C)ccc4c3CCN2C1=O,35.4,·,58.0*,·,·,-1.4,66.1*,19.0,-5.5
CON(c1nc(Cl)nc(N(C)C)n1)S(=O)(=O)c1ccccc1Cl,16.2,-2.5,88.5*,24.9,2.8,17.5,27.0,5.3,-8.8
CN(C)c1nc(=NCc2ccco2)ss1,·,36.6,6.9,·,19.0,·,·,·,·
Cc1ccc(NC(=O)c2cc(Cl)nc3ccccc23)cc1,29.7,4.4,9.5,26.9,34.7,-6.3,·,·,·
CC(=O)NC(=S)Nc1ccccc1C(=O)NC1CCCCC1,-12.4,5.3,-8.1,7.3,1.2,6.4,·,·,·
